About 8,600 (12%) of roughly 69,000 compounds showed an effect of 50% or more. For the sample, strong results were picked, then their nearest neighbours and some compounds at random.
The compounds below were run on Plasmodium berghei (assay: Screen against P. berghei liver stage (PbLuc), transformed with Luciferase, at 10uM). Details: tested at 10 uM.
Format: functional, HepG2

Row | SMILES | INHIBITION
1 | Cn1ncc(NC(=O)Cn2ccc(-c3ccc(F)cc3)n2)n1 | 52.2%
2 | O=C(NC1CC1)[C@H]1COC[C@H]2CN(c3ncc(F)cn3)C[C@H]21 | 58.5%
3 | CSCC(=O)N[C@H]1CC[C@H](Nc2nccc(-c3ccncc3)n2)C1 | 14.2%
4 | CN(C)C(=O)CC1CC2(CCN(Cc3ccsc3)CC2)c2ccccc21 (configuration not stated) | 64.2%
5 | OCc1ccc(-c2c(-c3ccccc3)ncn2CCN2CCOCC2)o1 | 53.3%
6 | Cc1nc(CNCc2ccc(N3CCC(CO)CC3)nc2)cs1 | -11.6%
7 | CCC1CN(C(=O)c2ccc(=O)[nH]n2)CCC(=O)N1Cc1ccccc1 (configuration not stated) | 25%
8 | O=C(NCc1ccncc1)c1ccc(Cl)cc1F | -3.95%
9 | Cc1nc2c(c(NCc3ccccc3)n1)CCN(C(=O)C1CCC1)CC2 | 42.3%
10 | Cc1noc(C(C)C)c1C(=O)NCc1cccnc1 | 34.7%
11 | CC(=O)N1CCC2(CCN(Cc3ccc(Cl)c(C(F)(F)F)c3)CC2)C1 | 73%
12 | COc1cccc(CN2CC3(CCNCC3)CCC2=O)c1OC | 24.2%
13 | CCN(CC)c1ccc2ccc(C(=O)N(CCOC)CCOC)cn12 | 46.7%
14 | COCC(=O)N1CCC2(CC1)COCCN2Cc1ccc(F)cc1 | 26.4%
15 | COc1c(CNCCC(=O)NC2CCCC2)c(C(C)C)nn1C | 21%
16 | CCC(C)CS(=O)(=O)NC(=O)C1CC1 (configuration not stated) | 2.39%

Row | SMILES | INHIBITION
17 | CN(C)c1ccc(CNCc2ccc(N3CCOCC3)cc2)cn1 | -0.551%
18 | Cc1cc2nc(-c3ccccc3)cc(NCC3CCS(=O)(=O)C3)n2n1 (configuration not stated) | -24.6%
19 | CCn1cc(C(=O)NCCN2CCCc3ccccc32)c(C)n1 | 12.9%
20 | Cc1cnc2n(c1=O)CC(C(=O)Nc1ccon1)CS2 (configuration not stated) | 61.5%
21 | Cc1noc([C@@H](C)NCc2cccc(Cl)c2)c1C(=O)O | 48.2%
22 | Cc1ncc(CN2CCOC(c3ccc(-c4cnn(C)c4)cn3)C2)s1 (configuration not stated) | -6.92%
23 | Cc1ccc(S(=O)(=O)N2C[C@H]3C[C@H](NC(=O)c4cc(C)no4)[C@H]3C2)cc1 | 5.11%
24 | COCCN1C(=O)[C@@H]2CC[C@H]1CN(Cc1nnc(C3CC3)o1)C2 | 16.2%
25 | COCC(NC(=O)c1ccoc1C)c1cccc(C(F)(F)F)c1 (configuration not stated) | 17.8%
26 | CS(=O)(=O)N1C[C@H]2CC[C@@H](C1)N(C(=O)CCn1cnc3ccccc31)C2 | 12.9%
27 | CCn1ccnc1CN1CCCC(CO)(Cc2cccc(OC)c2)C1 (configuration not stated) | 23.7%
28 | CC(=O)NCCCC(=O)N1CCc2[nH]c(-c3ccccc3)nc2C1 | 35.8%
29 | CC(C)C(C)(C#N)NC(=O)CN1CCC(c2ccnn2CCO)CC1 (configuration not stated) | -1.14%
30 | Cc1nc(C)n(CC2CN(Cc3nc4ccccc4s3)CCO2)n1 (configuration not stated) | 92.3%
31 | CSc1ccccc1NC(=O)C1CSc2ncc(C)c(=O)n2C1 (configuration not stated) | 60%
32 | C[C@H]1C[C@H]2CN(C(=O)CC3CC3)CC[C@H]2O1 | 1.94%

— ChEMBL document CHEMBL4513216, “Probing the Open Global Health Chemical Diversity Library for Multistage-Active Starting Points for Next-Generation Antimalarials” (ACS Infect Dis, 2020)
